This passage reports Potency results from PubChem BioAssay (NCATS).

Inconclusive results are not listed. Activity calls are given as the source filed them. The call rests on the fitted dose curve; in most records, active means well fitted cell-killing curve with a large enough effect; inconclusive means small, poorly fitted or top-dose-only effect, or effect the other way; inactive means no such curve, though single readings can be large or run the other way.

Assay [1] can be described thus: Quantitative High-Throughput drug screen in 47 multiple myeloma cell lines against the NCATS MIPE library collection: RPMI8226_ATCC cell viability assay (AID 1919871). Further: nearly all actives have a fitted effect of over 30% in size. The procedure, abridged: (§1)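 Inhibition of viability over 48 h was scored by ATP content (CellTiter-Glo) in 500-cell wells. Zero and full viability were defined by media-only and DMSO-only wells.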
Assay [2] in a line: Quantitative High-Throughput drug screen in 47 multiple myeloma cell lines against the NCATS MIPE library collection: OPM2_DSMZ cell viability assay (AID 1919872). Further: nearly all actives have a fitted effect of over 30% in size. Put shortly:
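CellTiter-Glo luminescence (ATP) after 48 h compound exposure, 37C/5% CO2; 500 cells/well; MIPE 4.0 approved/investigational drugs pinned in; DMSO = 100%, media only = 0% viability.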

Assay [3] can be described thus: Quantitative High-Throughput drug screen in 47 multiple myeloma cell lines against the NCATS MIPE library collection: KMS11_JCRBsus cell viability assay (AID 1919873). Further: nearly all actives have a fitted effect of over 50% in size. The procedure, abridged:
as §1

The nature of assay [4]: Quantitative High-Throughput drug screen in 47 multiple myeloma cell lines against the NCATS MIPE library collection: KMS28BM_JCRB cell viability assay (AID 1919874). Further: nearly all actives have a fitted effect of over 35% in size. The procedure, abridged: as §1
Assay [5] in a line: Quantitative High-Throughput drug screen in 47 multiple myeloma cell lines against the NCATS MIPE library collection: PCM6_Riken cell viability assay (AID 1919870). Further: nearly all actives have a fitted effect of over 30% in size. The procedure, abridged:
as §1
Potency means the concentration at half of the fitted maximal effect.

In the case of `CC=C1C2C=C(C)CC1(N)c1ccc(=O)[nH]c1C2` (configuration not stated), the Potency result in assay [1], in assay [2], in assay [3] and in assay [4] was “inactive” throughout.

As for `c1ccc(CNc2nc(N3CCOc4ccccc43)nc3c2CCCC3)cc1`, the Potency entry in assay [5] and in assay [4] was “inactive” each time.

Regarding `CCOC(=O)N1c2ccc(C(F)(F)F)cc2[C@@H](N(Cc2cc(C(F)(F)F)cc(C(F)(F)F)c2)C(=O)OC)C[C@H]1CC`, the Potency in assay [1] and in assay [2] was 9.35 µM (active) in each case.

In the case of `Cn1c(=O)c(Oc2ccc(F)cc2F)cc2cnc(NC3CCOCC3)nc21`, the Potency entry in assay [2] and in assay [4] was “inactive” each time.

Turning to `FC(F)(F)c1ccc(C=Cc2nc(COc3ccc(CCCCn4ccnn4)cc3)co2)cc1`, the Potency in assay [5] was 0.0118 µM (active); in assay [3] it was 0.0235 µM (active).

As for `N=C1SC(=Cc2ccc(-c3ccc4c(c3)C(=O)NC4=O)o2)C(=O)N1c1ccc(Br)cc1`, the values for the Potency in assay [1] and in assay [2] were 3.32 µM (active) and 2.64 µM (active), respectively. For the same molecule, the Potency entry in assay [3] and in assay [4] was “inactive” throughout.

With `COc1ccc(-c2ccc3ncc4c(c3c2)n(-c2ccc(N3CCNCC3)c(C(F)(F)F)c2)c(=O)n4C)cn1`, the Potency in assay [1] is 0.332 µM (active).

With `COC(=O)N1CCN(Cc2cccc(NC(=O)Nc3ccc(C)nc3)c2F)CC1`, the Potency entry in assay [1] and in assay [2] was “inactive” in each case.

Regarding `Cc1ccc(C(=O)N(CCCN)[C@@H](c2oc3cc(Cl)ccc3c(=O)c2Cc2ccccc2)C(C)C)cc1`, the Potency result in assay [2] and in assay [3] was “inactive” each time.

With `CCCCc1ccc(NS(=O)(=O)c2ccc(C)c(C(=O)N3CCN(c4cccc(C)c4C)CC3)c2)cc1`, the values for the Potency in assay [1] and in assay [4] were 20.9 µM (active) and 16.6 µM (active), respectively.

Consider `CNc1nc(Nc2ccc(C(=O)N3CCOCC3)cc2OC)ncc1Cl`, for which, in assay [5], the Potency was 16.6 µM (active). The Potency result in assay [2], in assay [3] and in assay [4] was “inactive” in each case.

In the case of `CC[C@]1(O)C[C@H]2CN(CCC3=c4ccccc4=N[C]3[C@@](C(=O)OC)(c3cc4c(cc3OC)N(C)[C@H]3[C@@](O)(C(N)=O)[C@H](O)[C@]5(CC)C=CCN6CC[C@]43[C@@H]65)C2)C1`, the Potency in assay [1] is 0.132 µM (active); in assay [2] it was 0.0074 µM (active).

For the molecule `CC(C)(C)c1[nH]cnc1C=c1[nH]c(=O)c(=Cc2ccccc2)[nH]c1=O`, the Potency result in assay [2] and in assay [3] was “inactive” throughout.

Take `CCC=CC[C@H]1C(=O)CC[C@@H]1CC(=O)OC`: the Potency entry in assay [5], in assay [2], in assay [3] and in assay [4] was “inactive” each time.

With `Cc1ccc2c(c1)c1c(n2CCc2ccc(C)nc2)CCN(C)C1`, the Potency result in assay [5], in assay [3] and in assay [4] was “inactive” throughout.

As for `CC(=O)OCC(=O)[C@@]12OC(C)(C)O[C@H]1C[C@H]1[C@@H]3C[C@H](F)C4=CC(=O)C=C[C@]4(C)[C@@]3(F)[C@@H](O)C[C@@]12C`, the Potency in assay [1] was 0.0083 µM (active); in assay [3] it was 0.0166 µM (active). The Potency result in assay [2] and in assay [4] was “inactive” each time.

`CNC(=O)c1cc(COc2nnc(Nc3ccc(Cl)cc3)c3ccoc23)ccn1`: the Potency in assay [1] is 20.9 µM (active).

With `CCCCC[C@H](O)C=C[C@H]1[C@H](O)CC(=O)[C@H]1CCCCCCC(=O)O`, in assay [1], the Potency is 0.105 µM (active). The Potency result in assay [2], in assay [3] and in assay [4] was “inactive” in each case.

For `CCCCOCCOc1nc(-c2ccc(C(=O)O)c(F)c2)sc1C`, the Potency in assay [1] was 10.5 µM (active). The Potency result in assay [2] and in assay [3] was “inactive” throughout.

With `NC(=O)c1noc([C@H](CCCC2CCCCC2)CC(=O)NO)n1`, the Potency was 10.5 µM (active) in assay [1] and 20.9 µM (active) in assay [2]. For the same molecule, in assay [4], the Potency result is “inactive”.

Consider `Cc1ccc(C(=O)N(CCCN)[C@@H](c2nc3cc(Cl)ccc3c(=O)n2Cc2ccccc2)C(C)C)cc1`, for which the Potency in assay [5] was 5.26 µM (active). For the same molecule, the Potency entry in assay [2] and in assay [3] was “inactive” in each case.

Consider `CN1c2ccccc2C(=O)N2CCc3c([nH]c4ccccc34)C21` (configuration not stated), for which the Potency entry in assay [1] and in assay [2] was “inactive” throughout. Also, the Potency is 2.96 µM (active) in assay [3] and 3.32 µM (active) in assay [4].

Consider `COc1cc2c(cc1OC)[C@@H]1Cc3ccc(OC)c(OC)c3CN1CC2`, for which the Potency in assay [1] was 18.7 µM (active); in assay [2], 13.2 µM (active); in assay [3], 7.43 µM (active).

As to `CN(CC=CC#CC(C)(C)C)Cc1cccc2ccccc12`, the Potency result in assay [3] and in assay [4] was “inactive” each time.

For the molecule `CCC[C@@H](NC(=O)[C@@H]1[C@H]2CCC[C@@H]2CN1C(=O)[C@@H](NC(=O)[C@@H](NC(=O)c1cnccn1)C1CCCCC1)C(C)(C)C)C(=O)C(=O)NC1CC1`, the Potency in assay [1] is 16.6 µM (active); in assay [4], 18.7 µM (active).

With `COc1c(C)c2c(c(O)c1CC=C(C)CCC(=O)OCCN1CCOCC1)C(=O)OC2`, the results for the Potency in assay [1], in assay [2] and in assay [4] were 4.18 µM (active), 13.2 µM (active) and 3.32 µM (active), respectively.

As for `COc1cc(N2CCN(C)CC2)ccc1Nc1nc(N)c(C(=O)c2c(Cl)cccc2Cl)s1`, the Potency entry in assay [1] is “inactive”. Moreover, the Potency in assay [3] was 18.7 µM (active).
